Assay [1] can be described thus: NCI Yeast Anticancer Drug Screen. Data for the rad50 strain (AID 155).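 Also: 0% = growth of vehicle-only cultures of the same strain.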 As to conditions: S. cerevisiae rad50 strain growth inhibition; at 50.0 µM; active compounds read high. In short, it runs like this:
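Inhibition values express reduced yeast growth in compound-treated cultures relative to vehicle-treated controls.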

The nature of assay [2]: NCI Yeast Anticancer Drug Screen. Data for the mec2-1 strain (AID 157). As to conditions: S. cerevisiae mec2-1 strain, at 50.0 µM, active compounds read high. A digest of the protocol: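 Strain: mec2-1 (DNA repair/cell cycle alteration). Compound exposure, then growth measured; inhibition expressed relative to vehicle.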
Assay [3] in a line: NCI Yeast Anticancer Drug Screen. Data for the sgs1 mgt1 strain (AID 161).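 Also: 0% = growth of cultures given vehicle only.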 Conditions: S. cerevisiae sgs1 mgt1 strain, at 50.0 µM, active compounds read high. A digest of the protocol: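 Read-out: growth inhibition vs vehicle controls. Cells: mutant yeast strain deficient in DNA damage repair.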
Assay [4] in a line: NCI Yeast Anticancer Drug Screen. Data for the cln2 rad14 strain (AID 165).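 Also: 0% = growth equal to vehicle treated cultures.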 Conditions: S. cerevisiae cln2 rad14 strain, at 50.0 µM, active compounds read high. A digest of the protocol: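 Compounds are applied to the cln2 rad14 yeast strain, and growth is then compared with that of vehicle-treated cultures to give inhibition.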
Assay [5] in a line: NCI Yeast Anticancer Drug Screen. Data for the bub3 strain (AID 167). As to conditions: S. cerevisiae bub3 mutant strain, at 50.0 µM, active compounds read high. A digest of the protocol:
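Steps: expose the mutant yeast strain to compound; grow alongside vehicle-treated cultures; measure growth; express inhibition against the vehicle cultures.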

Assay [6] can be described thus: NCI Yeast Anticancer Drug Screen. Data for the mlh1 rad18 strain (AID 175). As to conditions: S. cerevisiae mlh1 rad18 strain growth inhibition; at 50.0 µM; active compounds read high. In short, it runs like this: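 Read-out is yeast growth inhibition, calculated against vehicle-only controls. The compound was applied to a strain engineered with DNA damage repair alterations.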

SMILES strings stand for the structures. The panel holds about 79,000 compounds, 15% with a hit somewhere; the sample as a whole holds those more often. Unmarked numbers belong to inactive results. Activity calls are given as the source filed them. Rule as the data show it: active = growth inhibition above about 70%; inactive = the rest.

As for `Clc1ccc(C2NN=C3c4ccccc4OCC32)cc1` (centres undefined), the growth inhibition was -7.85% in assay [1]; -24.1% in assay [2]; -3% in assay [3]; 7.85% in assay [4]; 1.3% in assay [5]; 17.2% in assay [6].

In the case of `OCc1ccccc1OC1OC(CO)C(O)C(O)C1O` (centres undefined), the growth inhibition is 18.5% in assay [1]; 2.6% in assay [2]; 16.4% in assay [3]; -0.45% in assay [4]; 21.6% in assay [5]; -50.9% in assay [6].

In the case of `NC(N)=Nc1ccc(CC(N)C(=O)O)cc1` (centres undefined), the growth inhibition in assay [1] is -0.5%; in assay [2], -18.8%; in assay [3] it was -13.4%; in assay [4], 15.2%; in assay [5], -3.8%; in assay [6], -25.6%.

Regarding `O=C(CCc1ccc(O)c(O)c1)c1ccc(O)c(O)c1O`, the growth inhibition in assay [1] was 2.05%; in assay [2], -19.9%; in assay [3], 9.1%; in assay [4], 2.6%; in assay [5], -17.1%; in assay [6] it was -33.9%.

Regarding `C/C(O)=C/c1nc2sc(C)c(C)c2c(=O)s1`, the growth inhibition in assay [1] was 14.4%; in assay [2], 9.35%; in assay [3], 9.85%; in assay [4] it was 5.5%; in assay [5], 15.2%; in assay [6], -16.5%.

With `Cc1ccc(OC2CC(n3cnc4ncnc(Cl)c43)OC2Oc2ccc(C)cc2)cc1` (centres undefined), the growth inhibition in assay [1] was 21%; in assay [2], 2.1%; in assay [3], 13.9%; in assay [4] it was 8.4%; in assay [5], 13%; in assay [6], -33.8%.

On to `N#Cc1c(N)oc(-c2cccc([N+](=O)[O-])c2)c1C#N`, for which the growth inhibition in assay [1] was 24.6%; in assay [2], 28.9%; in assay [3] it was -19.9%; in assay [4] it was 10.8%; in assay [5], -6.3%; in assay [6] it was -16.9%.

As to `CC(=O)C(/C=N/C(N)=O)=C(/C)O`, the growth inhibition in assay [1] was 5.4%; in assay [2] it was -7.5%; in assay [3], 3.75%; in assay [4] it was 2.75%; in assay [5] it was -2.3%; in assay [6], 2.55%.

Regarding `COc1c(O)ccc(C2=Cc3ccc(O)cc3OC2)c1OC`, the growth inhibition was 80.2% (active) in assay [1]; 91.5% (active) in assay [2]; 88.2% (active) in assay [3]; 88.3% (active) in assay [4]; 88.7% (active) in assay [5]; -25.6% in assay [6].

As to `CCN(CC)C(=O)c1cccnc1`, the growth inhibition in assay [1] was 0.8%; in assay [2] it was -46.9%; in assay [3], -33%; in assay [4] it was 14.2%; in assay [5], -20.4%; in assay [6], 18.6%.

Regarding `CCC(c1ccc(N(C)C)cc1)C1NC(=S)NC1=O` (centres undefined), the growth inhibition is -4.2% in assay [1]; -27.8% in assay [2]; -17.6% in assay [3]; 0.85% in assay [4]; 11.8% in assay [5]; -9.55% in assay [6].

Regarding `C[C@]12CC[C@@H]3c4ccc(OS(N)(=O)=O)cc4CC[C@H]3[C@@H]1CCC2=O`, the growth inhibition in assay [1] was 2.35%; in assay [2], 8.15%; in assay [3], -2.05%; in assay [4] it was 8.35%; in assay [5], 5.6%; in assay [6], 15.8%.

With `CC(=O)C1=C(C)N2C(=NC3=C(CCc4ccccc43)C2c2ccc(Cl)cc2)S1` (centres undefined), the growth inhibition in assay [1] was 25.9%; in assay [2], -14.6%; in assay [3], 6.85%; in assay [4] it was 6.25%; in assay [5], -6.9%; in assay [6], 1.5%.

Take `CC(=N\N=C\c1ccccn1)/C(C)=N/N=C/c1ccccn1`: the growth inhibition is 7.8% in assay [1]; 10.3% in assay [2]; -4.4% in assay [3]; 30.6% in assay [4]; -14.2% in assay [5]; -53.3% in assay [6].

`COC(=O)C(C(=O)C(=O)Nc1c(C)cccc1C(C)(C)C)c1nc2ccc(Cl)cc2[nH]c1=O` (centres undefined): the growth inhibition in assay [1] is -7.9%; in assay [2], -26.9%; in assay [3], -2.25%; in assay [4] it was 16.9%; in assay [5], -3.5%; in assay [6] it was 12.7%.

Consider `COc1ccc(C2c3cc4c(c(OC)c3CC3OCC(=O)C32)OCO4)cc1OC` (centres undefined), for which the growth inhibition in assay [1] was 4.25%; in assay [2], -15.7%; in assay [3], 22.6%; in assay [4] it was 13.1%; in assay [5], 1.45%; in assay [6] it was -4.3%.

With `Cc1ccc(C)c(NC(=O)/C(=N\N)C(c2cnc3ccc([N+](=O)[O-])cc3n2)[N+](=O)[O-])c1` (centres undefined), the growth inhibition in assay [1] is 42.5%; in assay [2], 27.2%; in assay [3], 6.75%; in assay [4] it was -35.2%; in assay [5], 32.2%; in assay [6], 28.6%.

Turning to `COc1ccc(CC2C(=O)NC(=O)NC2=O)cc1OCc1ccccc1`, the growth inhibition in assay [1] is 14.7%; in assay [2], -1.75%; in assay [3], -14.1%; in assay [4] it was -10%; in assay [5] it was -17.4%; in assay [6], -44.6%.

Consider `CC(C)=CCc1cc(C2COc3cc4c(c(O)c3C2=O)C=CC(C)(C)O4)c(O)cc1O` (centres undefined), for which the growth inhibition in assay [1] was 91.3% (active); in assay [2], 93% (active); in assay [3], 92% (active); in assay [4], 90.9% (active); in assay [5] it was 91.6% (active); in assay [6] it was 88% (active).

(Values after PubChem BioAssay (NCI).)
